The text below walks through data of PubChem BioAssay AID1159580 (chemical genetic matrix, 2015).

The nature of this assay: chemical genetic growth profiling, strain panel (AID 1159580).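 Also: tested at 20 µM; growth read once vehicle control cultures reached saturation at 30 °C; 1 = growth at the plate median or of vehicle wells; lower values mean less growth of the strain.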 The settings on record: growth OD.
The mark [1] stands for this setting: S. cerevisiae deletion strains, locus YAL040C, strain CLN3, hits give low values.
The mark [2] stands for this setting: S. cerevisiae deletion strains, locus YCL061C, strain MRC1 (second series), hits give low values.
Where [3] appears, read: S. cerevisiae deletion strains, locus YDR363W, strain ESC2, hits give low values.
The mark [4] stands for this setting: S. cerevisiae deletion strains, locus YER002W, strain NOP16, hits give low values.
[5] abbreviates: S. cerevisiae deletion strains, locus YGR229C, strain SMI1, hits give low values.
The mark [6] stands for this setting: S. cerevisiae deletion strains, locus YJR075W, strain HOC1, hits give low values.
Setting [7] is: S. cerevisiae deletion strains, locus YMR307W, strain GAS1, hits give low values.
[8] abbreviates: S. cerevisiae deletion strains, locus YNL175C, strain NOP13, hits give low values.
Where [9] appears, read: S. cerevisiae deletion strains, locus YNL197C, strain WHI3, hits give low values.
[10] abbreviates: S. cerevisiae deletion strains, locus YNL224C, strain SQS1, hits give low values.
Where [11] appears, read: S. cerevisiae deletion strains, locus YOR083W, strain WHI5 (second series), hits give low values.
The mark [12] stands for this setting: S. cerevisiae deletion strains, locus YPL055C, strain LGE1, hits give low values.
Setting [13] is: S. cerevisiae deletion strains, locus YAL013W, strain DEP1, hits give low values.
Where [14] appears, read: S. cerevisiae deletion strains, locus YDR150W, strain NUM1, hits give low values.
The mark [15] stands for this setting: S. cerevisiae deletion strains, locus YGR078C, strain PAC10, hits give low values.
Where [16] appears, read: S. cerevisiae deletion strains, locus YMR263W, strain SAP30, hits give low values.
Setting [17] is: S. cerevisiae deletion strains, locus YNL128W, strain TEP1, hits give low values.
The mark [18] stands for this setting: S. cerevisiae deletion strains, locus YNL153C, strain GIM3, hits give low values.

Screen size: about 5,500 compounds; about 2,000 (36%) were called active. About 18% were inconclusive and are not listed. The list shows a part of the results. Values without a mark were called inactive. Rule as the data show it: active = normalized growth mostly below about 0.91 (no sharp cut-off); inconclusive = no clear call, values can overlap the other calls; inactive = mostly above about 0.92.

Consider `CN(C)c1ccc(/C=C2\C(=O)Nc3ccccc32)cc1`, for which the normalized growth was 0.95 under setting [1]; 0.993 under setting [2]; 0.963 under setting [3]; 0.877 (active) under setting [4]; 0.93 under setting [5]; 0.972 under setting [6]. For the same compound, the normalized growth by setting is: under setting [7], 0.984; under setting [8], 0.809 (active); under setting [9], 0.942; under setting [10], 0.891 (active); under setting [11], 0.786 (active); under setting [12], 0.972.
On to `Cc1cc(C)c(/C=C2\C(=O)Nc3ccccc32)[nH]1`, for which the normalized growth is 0.967 under setting [13]; 1.06 under setting [1]; 0.994 under setting [2]; 0.939 under setting [14]; 0.987 under setting [3]; 0.999 under setting [4]. The normalized growth runs as follows: under setting [15], 0.991; under setting [5], 0.917; under setting [16], 0.99; under setting [7], 0.887 (active); under setting [17], 0.935; under setting [18], 0.872. The normalized growth runs as follows: under setting [8], 0.992; under setting [9], 0.934; under setting [10], 0.929; under setting [11], 0.847 (active).
With `Clc1ccc(C=C2c3ccccc3-c3ccccc32)cc1`, the normalized growth by setting is: under setting [13], 0.988; (S. cerevisiae deletion strains, locus YBR229C, strain ROT2, hits give low values) 0.973; (S. cerevisiae deletion strains, locus YDL101C, strain DUN1, hits give low values) 0.986; (S. cerevisiae deletion strains, locus YDL134C, strain PPH21, hits give low values) 1; under setting [14], 0.95; (S. cerevisiae deletion strains, locus YEL061C, strain CIN8, hits give low values) 0.99. Further, the normalized growth is 1 under setting [15]; 0.873 (S. cerevisiae deletion strains, locus YHR030C, strain SLT2, hits give low values); 0.986 (S. cerevisiae deletion strains, locus YHR087W, strain rtc3, hits give low values); 1 (S. cerevisiae deletion strains, locus YJL187C, strain SWE1, hits give low values); 0.981 (S. cerevisiae deletion strains, locus YJR043C, strain POL32, hits give low values); 0.979 under setting [6]. For the same compound, the normalized growth was 0.967 (S. cerevisiae deletion strains, locus YLR039C, strain RIC1, hits give low values); 0.972 (S. cerevisiae deletion strains, locus YLR058C, strain SHM2 (second series), hits give low values); 0.996 (S. cerevisiae deletion strains, locus YLR085C, strain ARP6, hits give low values); 0.855 (S. cerevisiae deletion strains, locus YLR262C, strain YPT6, hits give low values); 1.03 (S. cerevisiae deletion strains, locus YML094W, strain GIM5, hits give low values); 0.988 (S. cerevisiae deletion strains, locus YMR219W, strain ESC1, hits give low values). Moreover, the normalized growth by setting is: under setting [16], 0.983; under setting [7], 1.03; under setting [17], 0.984; under setting [18], 0.965; (S. cerevisiae deletion strains, locus YNL298W, strain CLA4 (second series), hits give low values) 0.949; (S. cerevisiae deletion strains, locus YNL322C, strain KRE1, hits give low values) 1. The normalized growth is, setting by setting: (S. cerevisiae deletion strains, locus YNR030W, strain Alg12, hits give low values) 0.957; under setting [12], 1.01; (S. cerevisiae deletion strains, locus YPL241C, strain CIN2, hits give low values) 0.995; (S. cerevisiae deletion strains, locus YPR135W, strain CTF4, hits give low values) 0.855; (S. cerevisiae strains, strain wild type, hits give low values) 0.961.
